From PubChem
Y pestis TopoI – Y. pestis Topo-I inhibition via cleavage products. Y. pestis Topo-I cleavage product accumulation, plate reader. AID 504884. activity, % at 10 µM. 360,000 tested, 0.064% active; in the data active = activity above about 50%, passing the limit was not always enough; inconclusive = no clear call, values can overlap the other calls
UGM FP inh – inhibitors of M. tuberculosis UDP-galactopyranose mutase; purified UGM, fluorescence polarization probe displacement; inhibition, % at 10 µM; 320,000 tested, 0.06% active; AID 504406; in the data active = inhibition above about 10%, passing the limit was not always enough; inconclusive = no clear call, values can overlap the other calls
PfHsp40 yeast – restores yeast growth despite PfHsp40 toxicity | S. cerevisiae expressing PfHsp40, growth rescue, ATP luminescence | growth rescue, % at 12.5 µM | 340,000 tested, 0.68% active | AID 504582; in the data active = growth rescue above about 28%, passing the limit was not always enough; inconclusive = no clear call, values can overlap the other calls;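 note: yeast W303a lacking pdr1 and pdr3 grown in galactose medium; growth measured after three days at 30 °C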
FadD28 FP inh – M. tuberculosis FadD28 bisubstrate binding inhibition. inhibition, % at 12.5 µM. AID 588549. 360,000 tested, 0.22% active. FadD28 bisubstrate probe binding, fluorescence polarization; in the data active = inhibition above about 8.5%, passing the limit was not always enough; inconclusive = no clear call, values can overlap the other calls
Mtb betalactam – beta-lactam sensitization of Mtb H37Rv | M. tuberculosis H37Rv growth with meropenem, percent inhibition | inhibition, % at 25 µM | 330,000 tested, 0.27% active; call rule not given here;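 note: growth measured after seven days incubation then overnight dye step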
Rv3671c inh – inhibitors of M. tuberculosis serine protease Rv3671c. inhibition, % at 5.96 µM. 320,000 tested, 0.048% active. AID 2606. P9WHR9; in the data active = inhibition above about 38%;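 note: extracellular domain of Rv3671c used as enzyme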
Target sequence (P9WHR9 whole entry, looked up, the tested form may be a part): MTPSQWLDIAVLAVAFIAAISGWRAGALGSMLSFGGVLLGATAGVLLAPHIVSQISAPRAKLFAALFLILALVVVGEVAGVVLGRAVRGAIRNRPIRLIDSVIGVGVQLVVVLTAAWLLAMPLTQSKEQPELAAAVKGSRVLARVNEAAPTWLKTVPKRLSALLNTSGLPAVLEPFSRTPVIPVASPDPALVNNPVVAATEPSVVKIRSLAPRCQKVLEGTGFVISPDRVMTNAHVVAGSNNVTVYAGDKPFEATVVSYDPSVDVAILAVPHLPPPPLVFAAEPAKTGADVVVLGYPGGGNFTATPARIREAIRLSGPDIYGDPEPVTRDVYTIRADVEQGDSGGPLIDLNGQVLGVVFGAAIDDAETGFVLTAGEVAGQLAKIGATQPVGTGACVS
Hits are given with their value; i = inactive; ? = inconclusive; nt = no result given. Most compounds without a hit are left out; they make up all but 0.98% or so of the library.

SMILES	Y pestis TopoI	UGM FP inh	PfHsp40 yeast	FadD28 FP inh	Mtb betalactam	Rv3671c inh
Cc1[nH]c(N=Nc2ccccc2)nc1N=Nc1ccccc1	i	i	80	i	i	i
CCCCCCOc1ccc(N2C(=O)CC(S/C(N)=N/N=C(\C)c3cccs3)C2=O)cc1 (configuration not stated)	63	i	i	i	i	i
CCN(CC)S(=O)(=O)c1ccc(-c2nnc(SCc3nnc(-c4ccc(C)cc4)o3)n2CC)cc1	i	i	45.3	i	i	i
COc1ccc(C2CC(=O)Oc3cc(O)ccc32)cc1 (configuration not stated)	i	nt	i	i	nt	nt
C#CCOCCOCCOCCNc1nc(N2CCN(C(=O)[C@H]([C@@H](C)CC)n3cc(CCCCN)nn3)CC2)nc(N2CCN(C(=O)[C@H](CCCCN)n3cc(CCCC)nn3)CC2)n1	i	i	33	i	i	i
Cc1ccc(NC(=O)c2ccc(Cl)c(NC(=O)c3cccs3)c2)cc1	i	i	35.5	i	i	i
CCc1nc2cc(NC(=O)C3(C)CCCN(C(C)=O)C3)ccc2o1 (configuration not stated)	i	nt	nt	i	nt	nt
O=C(NNC(=O)c1cc(Br)ccc1O)c1csc(N2CCOCC2)n1	i	i	76.4	i	i	i
CCOc1ccc(/C=C2\N=C(c3cccs3)OC2=O)cc1OC	nt	38	nt	nt	i	i
CCOC(=O)CSc1nnc(CNC(=O)c2cccc(C)c2)n1-c1ccccc1OC	i	i	i	i	i	i
Cc1cccc(NC(=O)COC(=O)c2ccc([N+](=O)[O-])o2)c1C	i	i	53.2	i	i	i
CNC(=O)CC1C(=O)N(Cc2ccccc2)C(=S)N1NC(=O)c1cccc(F)c1 (configuration not stated)	i	i	i	i	i	i
NNC(=S)Nc1cccc(-c2n[nH]c(=S)o2)c1	i	i	i	9.5	i	i
O=[N+]([O-])c1ccccc1/C=N/Nc1nnc(-c2ccccc2)c(-c2ccccc2)n1	i	i	42	i	?	i
CCOC(=O)C1CCCN(C(=O)c2cc(-c3ccco3)nc3ccccc23)C1 (configuration not stated)	i	nt	i	nt	i	i
COc1cc(Nc2ccn3nc(-c4ccc(F)cc4)cc3n2)cc(OC)c1OC	i	nt	nt	i	nt	nt
COc1cccc2c1C(=O)c1c(O)c3c(c(O)c1C2=O)CC(O)(C(C)=O)CC3OC1CC(N(C)C)C(O)C(C)O1 (configuration not stated)	i	nt	401	60	nt	nt
CCOC(=O)C1CCN(Cc2cccc(Oc3ccccc3)c2)CC1	66	i	i	i	i	i
C/C(=N\Nc1ccc([N+](=O)[O-])cc1)c1cccc(N)c1	i	i	?	i	i	i
Cc1cc(C)c(OCC(=O)Nc2cccc(NC(=O)c3ccco3)c2)c(Br)c1	i	i	122	i	i	i
COc1ccccc1N1CCN(S(=O)(=O)c2cc(Br)cnc2N)CC1	i	i	i	i	i	i
CC(C)N1CCCC(C)(C(=O)Nc2nc3ccccc3n2C)C1 (configuration not stated)	i	nt	nt	i	nt	nt
OCCN1CCN(c2ncnc3c2ncn3[C@H]2CN(Cc3cccnc3)C[C@@H](CO)O2)CC1	i	nt	nt	i	nt	nt
O=c1[nH]c2ccccc2nc1-c1ccccc1	i	i	i	i	i	i
CCSc1nnc(NC(=O)c2nc(-c3ccccc3)n(-c3ccccc3)n2)s1	i	i	126	i	i	i
SMILES	Y pestis TopoI	UGM FP inh	PfHsp40 yeast	FadD28 FP inh	Mtb betalactam	Rv3671c inh
c1ccc(-n2nnnc2SCc2ccccn2)cc1	i	i	i	i	i	i
CC(C)c1ccc(NC(=O)C2Cc3c(-c4ccc5c(c4)OCO5)ccnc3O2)cc1 (configuration not stated)	60	nt	nt	i	nt	nt
COc1cc(C(=O)O)c2c(c1C)OC(=O)c1c(C)cc(O)c(C=O)c1O2	i	i	86.4	i	i	i
Cc1cccc(CN2CCN([C@H]3CS(=O)(=O)N[C@@H]3COCc3ccccc3)CC2)c1	nt	nt	nt	i	nt	nt
CCc1ccc(OCc2n[nH]c(=S)n2C(C)CCCC(C)C)cc1 (configuration not stated)	63	i	57	i	i	i
COc1ccccc1NS(=O)(=O)c1ccc(N/N=C/c2ccccc2OCC(=O)O)c([N+](=O)[O-])c1	i	i	i	19	i	i
C[C@@H]1CN([C@@H](C)CO)C(=O)c2cc(Br)cnc2O[C@@H]1CN(C)C(=O)CN(C)C	i	nt	nt	i	nt	nt
O=C(O)c1cccc(N/N=C/c2cc(Br)cc(Br)c2O)c1	i	i	i	27.5	i	i
Cc1cc(NC(=O)C(C)SCC(=O)N(C)CC(=O)Nc2ccccc2C(F)(F)F)no1 (configuration not stated)	i	nt	i	i	nt	nt
Cc1ccc(C(c2cc(Cl)c3cccnc3c2O)N2CCN(C)CC2)cc1 (configuration not stated)	i	i	61.4	i	i	i
O=[N+]([O-])c1sccc1CS(=O)(=O)c1ccccc1	i	i	i	i	i	i
CCN1C(=O)C(CC(=O)Nc2ccccc2Cl)N(NC(=O)c2cccc(F)c2)C1=S (configuration not stated)	i	i	121.9	i	i	i
Cc1ccccc1-c1cnc(C(O)c2ccc(Cl)cc2)[nH]1 (configuration not stated)	i	nt	nt	i	nt	nt
CC1Oc2ccccc2C=C1/C=N/Nc1ccc(C(=O)O)cc1 (configuration not stated)	i	i	341.7	?	i	i
CCc1cccc(NC(=O)c2cnn(-c3ccccc3)c2C)c1	i	i	38	i	i	i
COc1cccc(NC(=O)CN(C)C(=O)c2ccccc2OCC(=O)Nc2cccc(C(F)(F)F)c2)c1	i	i	i	i	i	i
CCc1ccc(NC(=O)CSc2ccc(-c3cccnc3)nn2)cc1	i	i	i	i	i	i
Cc1ccc(S(=O)(=O)N(C)C)cc1NC(=O)COC(=O)CCC1CCCC1	i	i	i	i	i	i
Cc1cc(NC(=O)C(C)SCC(=O)N(C)CC(=O)Nc2ccc(F)cc2)no1 (configuration not stated)	101	i	i	i	i	i
CCc1nc2c(OCCOc3ccc(F)cc3)cccn2c1N(C)C(=O)c1ccc(C)cc1	i	nt	nt	i	nt	nt
CN(C)c1ccc(C=c2c3ccccc3n3c2cc(-c2ccc(Cl)cc2)[n+]3C)cc1	i	nt	219	i	nt	nt
Cc1cc(Cl)ccc1C(O)c1ncc(-c2ccc3ccccc3c2)[nH]1 (configuration not stated)	i	nt	nt	i	nt	nt
C[C@@]12CCC3[C@@](CCC4[C@@]3(C)CCC[C@@]4(C)C(=O)NC3CCCCC3)(CC1=O)C2 (some centres not stated)	i	i	i	i	i	i
Cc1csc2nc(CCNS(=O)(=O)c3ccc4c(c3)OCCO4)cn12	i	i	i	i	i	i
Cc1ccc(CNC(=O)C(Cc2ccccc2)NS(=O)(=O)c2cccs2)cc1 (configuration not stated)	i	i	i	16	i	i
C[C@H](O)[C@@H]1C(=O)N2CCc3c([nH]c4ccccc34)[C@@H]2C[C@@H]1N(C)C(=O)Nc1cc(Cl)cc(Cl)c1	i	nt	nt	i	nt	nt
COc1ccc(CSCC(=O)Nc2ccc(S(=O)(=O)N3CCCCCC3)cc2)cc1	i	i	i	12	i	i
CC(C)C[C@H]1CNC(=O)C(=O)N1CC1CCN(CCC(C)c2ccccc2)CC1 (some centres not stated)	nt	nt	nt	i	nt	nt
